Source: PubChem (National Center for Advancing Translational Sciences (NCATS))
AmpC no deterg: blocks E. coli AmpC beta-lactamase in detergent-free assay; 0.52% of 330,000 active; AmpC nitrocefin hydrolysis, absorbance 480 nm, 0.0001% Triton; P00811; Potency, µM (titrated, usually from 57.1 µM), without a hit: at the highest dose activity change, negative = inhibition, most hits filed as inhibitors;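 also: plate controls were no compound for no effect and no enzyme for full effect; nearly all actives have a fitted effect of over 20% in size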
Target sequence (P00811 whole entry, looked up): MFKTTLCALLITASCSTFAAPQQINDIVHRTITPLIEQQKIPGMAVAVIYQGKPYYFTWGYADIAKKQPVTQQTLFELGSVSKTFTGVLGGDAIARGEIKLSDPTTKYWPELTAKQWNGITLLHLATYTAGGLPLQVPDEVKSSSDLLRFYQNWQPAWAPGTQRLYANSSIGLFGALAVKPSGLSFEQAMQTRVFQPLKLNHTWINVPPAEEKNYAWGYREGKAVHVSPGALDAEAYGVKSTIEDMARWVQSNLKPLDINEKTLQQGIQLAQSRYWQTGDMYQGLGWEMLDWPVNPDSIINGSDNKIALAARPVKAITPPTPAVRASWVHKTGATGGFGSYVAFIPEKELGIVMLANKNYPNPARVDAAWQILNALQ
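AmpC (5.3 nM in the dispensed reagent) in 20 mM phosphate pH 7.0 with 0.01% (detergent screen) or 0.0001% Triton X-100 was preincubated with compounds for 15 min at room temperature. Nitrocefin was then added from an 800 uM solution, and hydrolysis was followed at 480 nm.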
SARS PLP yeast: blocks SARS-CoV papain-like protease in a yeast assay. 0.19% of 330,000 active. S. cerevisiae expressing SARS-CoV PLpro, growth rescue. Potency, µM (titrated, usually from 32.9 µM), without a hit: top-dose activity, positive = growth rescue, usual class: activators. AID 485353; calls by dose curve; also: 0% is about no effect; nearly all actives have a fitted effect of over 55% in size
Sm TGR block: S. mansoni TGR enzyme inhibition. Q962Y6. purified TGR, DTNB reduction, TNB absorbance 405 nm. Potency, µM (doses to about 114 µM), without a hit: top-dose activity change, negative = inhibition, actives largely listed as inhibitors. 3% of 360,000 active. AID 485364; also: % is scaled to controls: 0 for no effect and ±100 for the full control effect; nearly all actives have a fitted effect of over 60% in size
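TGR 20 nM + NADPH 100 uM (dispensed conc.), cpd preinc 15 min RT; start with NADPH (500 uM addition) then DTNB (15 mM addition). Kinetic TNB absorbance, 405 nm filter. Four-parameter Hill fit across titration.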
AmpC detergent: AmpC beta-lactamase inhibition with detergent present; Potency, µM (top dose mostly 114 µM), for inactives: at the top dose activity change, negative = inhibition, most hits filed as inhibitors; P00811; AmpC hydrolysis of nitrocefin, absorbance 480 nm, 0.01% Triton; 0.041% of 370,000 active;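 also: 0% = no-compound wells and -100% = no-enzyme wells; nearly all actives have a fitted effect of over 25% in size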
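AmpC (5.3 nM in the dispensed reagent) in 20 mM phosphate pH 7.0 with 0.01% (detergent screen) or 0.0001% Triton X-100 was preincubated with compounds for 15 min at room temperature. Nitrocefin was then added from an 800 uM solution, and hydrolysis was followed at 480 nm.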
Pf growth 48h: P. falciparum growth inhibition at 48 hours (one generation) | Potency, µM (titrated, usually from 28.7 µM), for inactives: top-dose activity change, negative = inhibition, usual class: inhibitors | P. falciparum luciferase growth in erythrocytes, 48 h | 5.9% of 310,000 active; also: % is scaled to controls: 0 for no effect and ±100 for the full control effect
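Here the parasites carry a stable luciferase gene and grow inside erythrocytes in Albumax-based RPMI medium with compound for one erythrocytic cycle. Activity is scored as loss of luminescent signal.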
Pf growth 96h: P. falciparum growth inhibition at 96 hours. Potency, µM (highest dose often 28.7 µM), for inactives: at the highest dose activity change, negative = inhibition, usual class: inhibitors. AID 504834. 6.9% of 320,000 active. P. falciparum luciferase reporter growth, 96 h; also: % is scaled to controls: 0 for no effect and ±100 for the full control effect
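Erythrocytes infected with luciferase-expressing P. falciparum were dispensed at 2% hematocrit and 0.05% parasitemia (final), then incubated with compounds 96 hours at 37 C in 5% CO2. Luminescence after detection reagent addition reported growth.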
* = called active by the depositor; ? = inconclusive; · = no result given; [ ] = another dose, or the depositor's remark. Compounds with a hit are over-represented: about 12% of the library has one in this group of screens. Unless noted, calls follow the shape of the dose curve; as a rule, active = well fitted curve in the direction sought with a large enough effect; inconclusive = small, poorly fitted or top-dose-only effect, or another doubt; inactive = no such curve, though single readings can be large; an effect the other way counts as inactive or inconclusive. Potency is read from the fitted curve at half-maximal effect.

SMILES | AmpC no deterg | SARS PLP yeast | Sm TGR block | AmpC detergent | Pf growth 48h | Pf growth 96h
COc1ccc(Cl)cc1NC(=O)Cc1c(F)cccc1Cl | -34% | -2% | -8% | ? | ? | 5.9µM*
CC1CCN(S(=O)(=O)c2ccc3c(c2)CCN3C(=O)Nc2ccccc2Br)CC1 | · | · | 16% | 17% | · | ·
COc1cccc(C(=O)C2CCCN(Cc3cccn3-c3ccccn3)C2)c1 (configuration not stated) | 49% | -1% | -2% | 5% | -151% | -29%
COCCn1cc(C(=O)NCc2ccco2)c2c3ccccc3n(C)c2c1=O | 2% | 2% | -22% | 1% | -8% | ?
COc1ccc(C(c2nnnn2C(C)(C)C)N2CCN(C(=O)c3ccco3)CC2)cc1 (configuration not stated) | 62% | 1% | -14% | 2% | -33% | -20%
COC(=O)C(NC(=O)CCc1c(C)nc2c(-c3ccccc3)c(C)nn2c1C)C(C)C (configuration not stated) | · | · | -14% | -10% | · | ·
CCOc1ccc(NC(=O)CN(C)C(=O)C2CC(=O)N(c3ccc4c(c3)OCCO4)C2)cc1OCC (configuration not stated) | 25% | 1% | -8% | ? | ? | ?
C=CCN1CN(S(=O)(=O)c2cccc(Cl)c2)c2nc3ccccc3nc21 | -7% | -6% | -24% | -1% | ? | ?
COC(=O)c1ccc(NC(=O)CSc2ccc(-c3ccccn3)nn2)cc1 | -7% | -3% | -24% | -4% | 75% | -5%
CCc1ccc(C(=O)COC(=O)C(Cc2c[nH]c3ccccc23)NC(=O)c2ccc(Br)cc2)cc1 (configuration not stated) | · | · | -3% | 3% | · | ·
COc1ccc(Nc2nc(NCc3ccco3)nc(N/N=C/c3ccccc3)n2)cc1 | -40% | -20% | -2% | -5% | 1.9µM* | 128%
CNC(=S)NNC(=O)COc1cccc(C)c1C | -29% | 10µM* | -7% | ? | 0% | 8.3µM*
Cc1cc(C)n(Cc2ccc(Cl)cc2Cl)c(=O)c1S(=O)(=O)c1ccccc1 | 0.16µM* | 3% | 10% | 4% | 13µM* | ?
COc1ccc2c3c([nH]c2c1)C1(NCC3)C(=O)Nc2ccccc21 (configuration not stated) | -20% | -2% | -1% | -10% | ? | ?
O=C(c1ccc([N+](=O)[O-])o1)N1CCOCC1 | -4% | -2% | -24% | 1% | ? | 3.3µM*
CN1CCN(c2ccc(NC(=O)c3ccc(-c4ccc(Cl)cc4)o3)cc2)CC1 | 185% | -1% | 1% | -3% | 2.9µM* | ?
N/C(COc1cccc(Cl)c1)=N\NS(=O)(=O)c1ccccc1 | 0.32µM* | -1% | -2% | 2% | -2% | 13%
N#Cc1ccc(-c2ccco2)nc1SCC(=O)c1ccc(Cl)cc1 | 10µM* | 2% | -16% | 0% | 1% | 9%[5.75 µM]
COc1ccc(CC(=O)Nc2cc3oc4ccccc4c3cc2OC)cc1 | 1% | -2% | -2% | -6% | 46% | 10µM*
O=c1oc2c(O)c(O)cc3c(=O)oc4c(O)c(O)cc1c4c23 | -36% | 1.4µM* | -28% | ? | 5.2µM* | 3.7µM*
CCC(C)(C)n1nnnc1C(c1ccc(OC)c(OC)c1)N1CCN(c2ccc(OC)cc2)CC1 (configuration not stated) | 124% | -1% | -21% | -14% | · | 2%
O=C(Nc1ccccc1C(=O)Nc1ccccc1)c1ccco1 | -35% | -1% | 5% | -10% | 2% | ?
COc1ccc(-c2csc(NNC3=NCCCCC3)n2)cc1 | -4%[11.4 µM] | 1% | -15% | -4% | 12µM* | 0%
Cc1ccc(Nc2nnns2)cc1 | -13% | ? | 6% | 7% | -18% | 89%
O=C(CC1C(=O)NCCN1Cc1ccccc1)NCCC1=CCCCC1 (configuration not stated) | 30% | 0% | ? | 1% | -13% | 6%
SMILES | AmpC no deterg | SARS PLP yeast | Sm TGR block | AmpC detergent | Pf growth 48h | Pf growth 96h
COC(=O)c1cc2sccc2n1Cc1nc(-c2ccc(Cl)cc2)oc1C | -5% | -4% | 0% | 23% | 12% | 10µM*
CCCCNc1c(-c2ccc(-c3ccc(OC)cc3)c(OC)c2)nc2ccccn12 | 2% | 8% | · | · | · | ·
COc1ccc(NC(=O)c2cc3c(=O)n(Cc4cccnc4)ccc3nc2C)c(OC)c1 | · | · | -4% | 21% | · | ·
COC(=O)C1=C(c2cccc(OCc3ccccc3)c2)C[C@@H]2CC[C@H]1N2C(=O)NCCCOC(C)C | 249% | ? | -1% | 4% | ? | ?
O=C(Nc1ccc(Cl)cc1N1CCOCC1)C1CCCO1 (configuration not stated) | -9% | -5% | 2% | -3% | 28% | 43%
COc1ccc(C[C@H]2c3cc(O)c(OC)cc3CC[N+]2(C)[O-])cc1O (some centres not stated) | -28% | 4% | 18µM* | 1% | ? | ?
O=C(Nc1ccc2ccccc2c1)c1cn(-c2ccccc2)nc1-c1cccs1 | -55% | -2% | 8% | -6% | ? | 13µM*
COc1ccc(C(=O)COC(=O)c2ccc(NC(C)=O)cc2)cc1[N+](=O)[O-] | -18% | 2% | 2% | -1% | 7% | ?
Cc1ccc(-c2nc(C3CCN(S(=O)(=O)c4ccc(C(C)(C)C)cc4)CC3)no2)cc1 | -20% | -6% | 3% | ? | · | 2.9µM*
Brc1ccc(Oc2ncc(CN3CCOCC3)s2)cc1 | 21% | 2% | 0% | -7% | 84% | 77%
COc1ccc(-c2cc([C@H]3[C@@H]4C=CCC[C@@]4(C)C(=O)N3Cc3ccccc3)ccc2F)cc1OC | 145% | -5% | 4% | -7% | ? | ?
C=CCSc1nc2c(c(-c3ccsc3)c1C#N)CN(C)CC2 | 2% | 0% | 10µM* | 2% | ? | ?
CC(=O)Nc1ccc(S(=O)(=O)N2CCC(NC(=O)C(Cc3cccc(F)c3)NC(C)=O)CC2)cc1 (configuration not stated) | 21% | 1% | 45µM* | 3% | -1% | ?
Cc1ccc(-c2nc(C#N)c(NCc3ccco3)o2)cc1 | -30% | -6% | -2% | 1% | 84% | 12µM*
COC(=O)COc1ccc(S(=O)(=O)NCCC2=CCCCC2)cc1 | 0.14µM* | -6% | -24% | 3% | 5% | 124%
CCCCCC(=O)Nc1nc(C)c(-c2csc(Nc3cc(OC)ccc3OC)n2)s1 | -34% | -4% | 30% | 2% | 6.6µM* | 12µM*
O=C(c1cccn2c(=O)c3cc(Cl)ccc3nc12)N1CCOCC1 | -20% | -2% | -20% | -1% | 13µM* | 10µM*
